We go through 9 molecules from PMC9911399, “Two distinct binding modes provide the RNA-binding protein RbFox with extraordinary sequence specificity”.

Numbering of substitutions follows the chain as printed; changes in the protein carry UniProt numbers. Over roughly 16,000 sequences, “ka relative to ugcaugu” has its median near 0.096; the highest 2% begin near 0.35. Only a selection was taken, and the highest values are over-represented in it overall.

First the molecules themselves.
B1: AUCUGAU (DNA:RNA)
RNA: GGGAGACCGGAAUUCAGAUUGUCCAUCUGAUUUAAAUCCCGUCGUAGCCACCA
DNA 1: CAATCTGAATTCCGGTCTCCC
DNA 2: TGGTGGCTACGACGGGATT
B2: UCGGCUA (DNA:RNA)
RNA: GGGAGACCGGAAUUCAGAUUGUCCUCGGCUAUUAAAUCCCGUCGUAGCCACCA
DNA 1: CAATCTGAATTCCGGTCTCCC
DNA 2: TGGTGGCTACGACGGGATT
B3: AAGGAAC (DNA:RNA)
RNA: B1 RNA with U26A, C27G, U28G, G29A, U31C
DNA 1: CAATCTGAATTCCGGTCTCCC
DNA 2: TGGTGGCTACGACGGGATT
B4: GCCACUG (DNA:RNA)
RNA: B2 RNA with U25G, G27C, G28A, A31G
DNA 1: CAATCTGAATTCCGGTCTCCC
DNA 2: TGGTGGCTACGACGGGATT
B5: AAGCCCU (DNA:RNA)
RNA: B1 RNA with U26A, C27G, U28C, G29C, A30C
DNA 1: CAATCTGAATTCCGGTCTCCC
DNA 2: TGGTGGCTACGACGGGATT
B6: CGAACAU (DNA:RNA)
RNA: B1 RNA with A25C, U26G, C27A, U28A, G29C
DNA 1: CAATCTGAATTCCGGTCTCCC
DNA 2: TGGTGGCTACGACGGGATT
B7: GCCGAGU (DNA:RNA)
RNA: B1 RNA with A25G, U26C, U28G, G29A, A30G
DNA 1: CAATCTGAATTCCGGTCTCCC
DNA 2: TGGTGGCTACGACGGGATT
B8: CUUGAUA (DNA:RNA)
RNA: B2 RNA with U25C, C26U, G27U, C29A
DNA 1: CAATCTGAATTCCGGTCTCCC
DNA 2: TGGTGGCTACGACGGGATT
B9: AGCGCUC (DNA:RNA)
RNA: B2 RNA with U25A, C26G, G27C, A31C
DNA 1: CAATCTGAATTCCGGTCTCCC
DNA 2: TGGTGGCTACGACGGGATT

The experiment has as its target T1, RBFOX1 RRM RbFoxmut (Fox-RRM*) (Homo sapiens, UniProt Q9NWB1 109-208, R118D;E147R;N151S;E152T).
T1 sequence: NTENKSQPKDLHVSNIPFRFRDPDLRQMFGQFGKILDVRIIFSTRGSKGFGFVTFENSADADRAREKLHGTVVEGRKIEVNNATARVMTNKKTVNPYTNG
The experiment is described as follows: EMSA; HiTS-Eq, 1 nM pool, 10 min; buffer printed only for the single-RNA assays: 10 mM Tris pH 7.5, 150 mM NaCl, 3.4 mM EDTA, 0.001% NP-40, 30 C. The conditions noted are these: tags: His6 N-terminal (pET28a); label: 5' 32P. In a few lines:
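These values rest on relative association constants, computed from read-count changes of each RNA species versus the control reaction and normalised to the cognate motif. Reads came from free RNA recovered by 8% native PAGE after purified RbFox RRM (wild type or mutant) at increasing concentrations was equilibrated for 10 min in 50 µL with 1 nM of a 5′-radiolabelled pool with 7 randomized nucleotides and DNA-annealed flanks.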
Regarding B1, the binding signal is 0.0592 KA relative to UGCAUGU.

As to B2, the binding signal was 0.106 KA relative to UGCAUGU. On to B3, for which the binding signal is 0.057 KA relative to UGCAUGU. The result for B4 reads 0.101 KA relative to UGCAUGU; that for B5, 0.0868 KA relative to UGCAUGU. Next, B6: 0.0626 KA relative to UGCAUGU; B7: 0.123 KA relative to UGCAUGU; B8: 0.134 KA relative to UGCAUGU. Next, B9: 0.0471 KA relative to UGCAUGU.
